Screening results deposited in PubChem by National Center for Advancing Translational Sciences (NCATS).
Hits are enriched below; roughly 2.8% of the tested compounds scored in any of these assays.
POLI inh: blocks human DNA polymerase iota activity; Potency, µM (highest dose often 115 µM), for the others: at the top dose activity, negative = inhibition, usual class: inhibitors; Pol iota fluorescent replication assay, 10 min; 1% of 390,000 active; AID 588590; also: potency is read from the fitted curve at half-maximal effect
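Fluorescent replication assay read twice, at 0 min and 10 min after adding 50 nM (final) substrate. Enzyme (10 nM) and compounds were first incubated 15 min at room temperature; enzyme-free buffer wells were negative controls.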
POLH inh: DNA polymerase eta (human) inhibition; Potency, µM (highest dose often 114 µM), for the others: top-dose activity change, negative = inhibition, actives largely listed as inhibitors; AID 588591; 1.2% of 390,000 active; recombinant Pol eta, fluorescent DNA replication assay; also: potency is read from the fitted curve at half-maximal effect; % is scaled to controls: 0 for no effect and ±100 for the full control effect
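Fluorescent replication assay: 50 nM final substrate added after a 15 min room-temperature compound preincubation with 10 nM enzyme. Signal taken at 0 min and again at 10 min.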
Pol beta inh: inhibitors of human DNA polymerase beta; P06746; Pol beta primer extension/strand displacement, fluorescence kinetic; Potency, µM (highest dose often 114 µM), without a hit: at the highest dose activity change, negative = inhibition, usual class: inhibitors; 1.3% of 340,000 active; AID 485314; also: potency is read from the fitted curve at half-maximal effect; % is scaled to controls: 0 for no effect and ±100 for the full control effect
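10 nM enzyme + cpd, 15 min RT; start with substrate 50 nM final; read 0 min and after 10 min RT. Corrected, normalized data; 4-parameter Hill curve fit.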
WRN inhibitor: inhibitors of human WRN helicase; Q14191; WRN helicase unwinding, fluorescent forked duplex, kinetic; Potency, µM (titrated, usually from 114 µM), inactives show top-dose activity change, negative = inhibition, hits mostly inhibitors; 0.46% of 360,000 active; AID 651768; also: potency is read from the fitted curve at half-maximal effect; % is scaled to controls: 0 for no effect and ±100 for the full control effect; nearly all actives have a fitted effect of over 55% in size
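Primary qHTS, 1536-well format. 20 nM WRN + compound, 15 min RT; start with 100 nM forked fluorophore/quencher duplex, 2 mM ATP (final); kinetic read ex 525/em 598 nm.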
PI5P4K alpha inh: blocks human PI5P4K alpha kinase activity | P48426 | PI5P4Kalpha enzyme, ADP-Glo luminescence, 60 min; hits give low values | max response, % | 1.2% of 330,000 active | AID 652105; active = max response of -50% or lower; inconclusive = between -30% and -50%; inactive = -30% or higher; also: value at the top dose of about 77 µM; % is scaled to controls: 0 for no effect and ±100 for the full control effect
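Controls without substrate or without enzyme flank wells where PI5P4Kalpha converts substrate using 5 microM ATP (final). Incubation lasts 60 minutes at room temperature; ADP formed is read by ADP-Glo luminescence.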
POLK inh: blocks human DNA polymerase kappa activity. Q9UBT6. purified Pol kappa, fluorescent DNA synthesis assay, 10 min. Potency, µM (titrated, usually from 107 µM), for the others: top-dose activity, negative = inhibition, hits mostly inhibitors. 0.53% of 400,000 active; also: potency is read from the fitted curve at half-maximal effect; % is scaled to controls: 0 for no effect and ±100 for the full control effect
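Enzyme at 10 nM met test compounds for 15 min at room temperature. Substrate addition (50 nM final) began the reaction, which was monitored by fluorescence at 0 and 10 min.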
* hit, by the source's call; ? = inconclusive; · = no result given; [ ] = another dose, or the depositor's remark. Unless noted, calls follow the shape of the dose curve; as a rule, active = well fitted curve in the direction sought with a large enough effect; inconclusive = small, poorly fitted or top-dose-only effect, or another doubt; inactive = no such curve, though single readings can be large; an effect the other way counts as inactive or inconclusive.

SMILES	POLI inh	POLH inh	Pol beta inh	WRN inhibitor	PI5P4K alpha inh	POLK inh
O=C(N/N=C/c1cccnc1)c1ccc(NC(=O)c2cccc(Cl)c2)cc1	?	?	8.91µM*	-31.7%	-3.3	-13.9%
CN(C)CCNC(=O)C(=O)Nc1cc2c3c(c1)CCC(=O)N3CCC2	-1.3%	-21.4%	25.6%	-0.3%	0.0	-14.9%
CC(=O)N1CCc2cc(CNC(=O)Nc3cc(Cl)ccc3C)ccc21	11.8%	-10.1%	28.2µM*	·	·	-4.3%[60.1 µM]
CC1=C(C(=O)Nc2cccc(F)c2)C2(CCCCCC2)OC1=O	-1.0%	-11.2%	32.2%	·	·	-15.5%
O=C(NCc1ccc2c(c1)OCO2)c1ccc(C2SCC(=O)N2Cc2ccco2)cc1 (centres undefined)	?	79.4µM*	-27.4%	?	·	-34.0%
COc1ccc(CNC(=O)CC(C)n2nc(C)cc2C)cc1 (centres undefined)	31.7%	-13.0%	-13.6%	·	·	0.0%
Cc1ccc(-c2c3c([nH]c(=S)c2C#N)CCCC3)o1	?	?	?	44.7µM*	·	-28.4%
O=C(Cc1ccccc1)NO	8.4%	·	·	·	·	-2.0%[60.1 µM]
Oc1cccc(/C=N/N=C/c2cccc(O)c2O)c1O	?	2.82µM*	0.316µM*	-14.2%[11.6 µM]	-13.5	11.2µM*
O=C(Cn1c(=O)n(Cc2ccco2)c(=O)c2c3c(sc21)CCCCC3)Nc1ccccc1	12.6µM*	50.1µM*	31.6µM*	?	·	?
C=C(C)COc1ccc2oc(C)c(C(=O)OCCOC)c2c1	89.1µM*	0.9%	14.7%	3.7%	·	-2.1%
COC(=O)C1=C(O)/C(=C\c2ccc(CNS(=O)(=O)c3ccccc3)o2)N=C1C	?	?	-20.1%	?	-4.5	28.2µM*
O=[N+]([O-])c1ccc(-c2cc3ccccc3[nH]2)cc1	29.2%	·	·	·	·	7.5%
CN(C)C(=O)CSc1nnc(-c2ccc(S(=O)(=O)N3CCCC3)cc2)n1C	?	89.1µM*	3.7%	-11.5%	-20.4	?
O=C(Cc1cccs1)NCC1CCCO1 (centres undefined)	?	?	12.6µM*	-8.9%[57.1 µM]	·	-28.7%
Cc1cc2nc(-c3ccc(SCC(=O)Nc4ccc(S(=O)(=O)NC5CC5)cc4)nc3)[nH]c2cc1C	?	?	?	1.2%	-14.6	-5.6%
N#C/C(=C\c1ccc(OCc2ccc(C(=O)O)cc2)cc1)C(=O)NCc1ccccc1	?	?	-7.2%	-16.6%[57.1 µM]	-0.8	6.1%
CC1(C)Cc2c(C#N)c(NCCc3ccccc3)nc(-c3ccco3)c2CO1	79.4µM*	89.1µM*	16.0%	-18.5%[57.1 µM]	-19.0	-1.8%
NC(=S)N=Nc1c(O)cc(O)c2[nH]c(=O)ccc12	3.16µM*	1.78µM*	·	15.8µM*	-72.4*	?
COc1ccc(-n2ccc(=O)c(C(=O)Nc3ccc(S(=O)(=O)Nc4nccs4)cc3)n2)cc1	?	-15.3%	?	-24.5%	-5.7	-13.4%
COCC1CCN(Cc2c(C(=O)N3CCc4ccccc4C3)nc3ccc(Cl)cn23)C1 (centres undefined)	39.8µM*	?	?	-26.3%[11.6 µM]	-20.1	?
Cc1ccc(-c2nc(CNC(=O)Nc3ccccc3)c(C)o2)cc1	-6.7%	-12.7%	9.2%	·	·	-11.8%[60.1 µM]
Cc1cc(NC(=O)CSCC(=O)OCC(=O)c2cccc(Br)c2)no1	?	-29.6%	·	-19.4%	-61.6*	-29.0%
CC(C)(C)n1ncc2c(=O)n(Cc3ccc(F)c(C(F)(F)F)c3)cnc21	6.7%	·	·	·	·	-6.7%
O=C(NC(NNc1ccc([N+](=O)[O-])cc1)(C(F)(F)F)C(F)(F)F)c1ccc(F)cc1	-3.6%	-13.4%	-15.2%	?	-71.1*	-24.8%
O=C(CSc1nc2ccc(Cl)cc2[nH]1)NCc1ccco1	9.1%	5.3%	-12.0%	?	-20.9	-16.1%
COc1ccc(-c2nc(CNC(=O)Nc3ccccc3)c(C)o2)cc1	5.0%	-13.5%	5.8%	·	·	-0.9%[60.1 µM]
